# MEKK3 PB1 HTS: modulators of MEKK3-MEK5 PB1 binding, primary screen, biochemical, wildtype MEKK3, multiplex bead flow cytometry, Alexa488-MEK5 | bead-based flow cytometry, Alexa488-MEK5 binding to MEKK3; actives lie on both sides; 0 = blocked by unlabeled MEK5, 100 = vehicle | binding response (% of control), % at 10 µM | 1.4% of 290,000 active | AID 1529, 2009 | Mitogen-activated protein kinase kinase kinase 3 (Homo sapiens), Q99759;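 active = binding response more than 3 SD above or below the average of its plate-row segment, actives on both sides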;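 also: Alexa488 bead fluorescence after subtracting the streptavidin-only scavenger bead signal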
# MEKK2wt PB1 HTS: modulators of MEK5 binding to wildtype MEKK2, primary screen, biochemical, multiplex bead flow cytometry, Alexa488-MEK5; Mitogen-activated protein kinase kinase kinase 2 (Homo sapiens), Q9Y2U5; Alexa488-MEK5 binding to MEKK2 WT; actives lie on both sides; binding response (% of control), % at 10 µM; 1.1% of 290,000 active; AID 1531, 2009; in the data active = binding response below about 67% or above about 130%
# MEKK2 mut-MEK5: MEK5 binding signal on mutant MEKK2 PB1, primary screen, biochemical, multiplex bead flow cytometry, Alexa488-MEK5. Alexa488-MEK5 binding to MEKK2 mutant. percent response, % at 10 µM. 0.35% of 290,000 active. AID 1530, 2009; in the data active = percent response above about 24%, passing the limit was not always enough
# UBC13 inh: UBC13 polyubiquitin chain formation inhibitors, primary screen, biochemical, TR-FRET, uHTS | 0.47% of 330,000 active | Ubiquitin-conjugating enzyme E2 N (Homo sapiens), P61088 | AID 485273, 2010 | inhibition, % at 20 µM; in the data active = inhibition above about 45%, passing the limit was not always enough
# Target sequence (P61088 whole entry, looked up): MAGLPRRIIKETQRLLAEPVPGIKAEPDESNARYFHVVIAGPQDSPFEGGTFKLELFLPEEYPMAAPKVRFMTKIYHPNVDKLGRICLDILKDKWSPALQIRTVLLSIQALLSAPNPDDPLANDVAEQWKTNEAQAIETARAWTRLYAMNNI
# MEKK2wt confirm: modulators of MEK5 binding to wildtype MEKK2, confirmation, biochemical, single concentration, multiplex bead flow cytometry; shares compounds with MEKK3 PB1 HTS; Alexa488-MEK5 binding to MEKK2 WT; actives lie on both sides; binding response (% of control), % at 10 µM; 2.4% of 5,900 active; AID 1892, 2009; in the data active = binding response below about 16% or above about 210%; inactive = in between
# MEKK2mut-MEK5: mutant MEKK2 PB1-MEK5 binding signal retest – biochemical, single concentration, multiplex bead flow cytometry, confirmation. shares compounds with MEKK3 PB1 HTS. Alexa488-MEK5 binding to MEKK2 mutant. percent response, % at 10 µM. 2% of 5,900 active. AID 1893, 2009; in the data active = percent response mostly above about 71%, no sharp cut-off; inactive = mostly below about 38%;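 also: higher means compound restores mutant binding toward wildtype level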
# MEKK3 confirm: MEKK3 wild-type PB1 binding to MEK5, inhibitors, confirmation, biochemical, bead multiplex flow cytometry, single concentration, wildtype. 1.8% of 5,900 active. binding response (% of control), % at 10 µM. Alexa488-MEK5 binding to MEKK3; active compounds read low. shares compounds with MEKK3 PB1 HTS;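 active = binding response below 72% of control, or above a set upper limit, though filed actives all read lower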;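 also: 100% = DMSO only wells and 0% = binding blocked by excess unlabeled MEK5; lower values mean stronger disruption of MEK5 binding to MEKK3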
# Starred values were filed as active, the others as inactive; · = no result given; ! = not confirmed by another sample; [ ] = dose if it differs, or a comment. The list is not random: actives were taken first. Their share in the collection is about 2.3%.
SMILES,MEKK3 PB1 HTS,MEKK2wt PB1 HTS,MEKK2 mut-MEK5,UBC13 inh,MEKK2wt confirm,MEKK2mut-MEK5,MEKK3 confirm
CN1CC[C@@]23CCCC[C@@H]2[C@@H]1Cc1ccc(O)cc13,115.0,104.0,0.0,4.7,·,·,·
Cc1ccsc1C(=O)C1CCCN(Cc2cnc(N3CCOCC3)s2)C1 (configuration not stated),99.0,104.0,4.0,5.6,·,·,·
Cc1cc(/C=C2\C(=O)NC(=S)N(C)C2=O)c(C)n1C1CCCCC1,105.0,88.0,7.0,-9.0,·,·,·
Cc1ccc(N2C(=O)NC(=O)/C(=C/C=C/c3ccco3)C2=O)cc1,94.0,103.0,18.0,-29.3,·,·,·
CN1C(=O)C(=Cc2sc(=O)n(-c3ccccc3)c2N2CCCCC2)C(=O)N(C)C1=O,97.0,99.0,1.0,·,·,·,·
CCC(N)Cc1c[nH]c2ccccc12 (configuration not stated),64.0*[inhibitor],74.0,-7.0,-5.0,103.0,2.0,100.0
COc1cc2c3cc1Oc1cc(ccc1O)C[C@@H]1c4c(cc(OC)c(O)c4Oc4ccc(cc4)C[C@H]3N(C)CC2)CCN1C,107.0,134.0*,10.0,21.7,118.0,8.0,97.0
c1ccc(CC(NCc2ccco2)c2ccccc2)cc1 (configuration not stated),129.0*,112.0,0.0,8.8,103.0,6.0,103.0
O=C(Cn1ncn2c(cc3cc(F)ccc32)c1=O)N1CCC2(CC1)OCCO2,96.0,99.0,0.0,6.2,·,·,·
CN(C(=O)Oc1ccc([N+](=O)[O-])cc1)c1ccccc1,73.0*[inhibitor],95.0,-1.0,-5.8,97.0,-4.0,101.0
C/C(=N\NC(N)=O)c1c(O)n(C)c(=O)n(C)c1=O,104.0,102.0,-3.0,8.3,·,·,·
CCC1C(c2ccccc2)NC(c2ccccc2)CC1(O)c1ccc(F)cc1 (configuration not stated),107.0,152.0*,43.0,-5.2,122.0,17.0,108.0
FC(F)(F)c1ccc2c(c1)N(CCCN1CCN(CCCl)CC1)c1ccccc1S2,101.0,173.0*,24.0*,30.5,155.0,25.0,105.0
CP(=O)(O)CCCN,100.0,98.0,-5.0,-1.2,·,·,·
CCCCn1c(O)c(C(=O)/C=C/c2c[nH]c3ccccc23)c(=O)[nH]c1=O,97.0,99.0,-6.0,-21.7,·,·,·
Oc1ccc2c3c1OC1C(O)CC[C@@]4(O)[C@@H](C2)N(CC2CCC2)CC[C@]314 (some centres not stated),70.0,53.0*![inhibitor],-1.0,-12.5,115.0,9.0,108.0
Cn1cccc1/C=C1/C(=O)NC(=S)N(Cc2ccc(F)cc2)C1=O,88.0,56.0*[inhibitor],-19.0,-0.8,98.0,0.0,98.0
CCOC(=O)C1=C(N)OC2=C(C(=O)CCC2)[C@]12C(=O)N(CC(N)=O)c1ccccc12,93.0,93.0,-8.0,1.1,·,·,·
O=C(C1CCC(=O)N1C1CCCCC1)N1CCC2(CC1)OCCO2 (configuration not stated),·,·,·,1.9,·,·,·
CC(C)COc1ccc(C2(C#N)CC[N+](C)(C)CC2)cc1,80.0*[inhibitor],85.0,-17.0,-2.1,100.0,2.0,101.0
Cc1cc(C=C2C(=O)N(C)C(=S)N(C)C2=O)c(C)n1C1CCCC1,84.0,55.0*[inhibitor],-13.0,-12.8,98.0,-1.0,101.0
COc1cccc(NP(=O)(Oc2ccccc2Cl)Oc2ccccc2Cl)c1,137.0*,109.0,1.0,-11.5,101.0,-7.0,104.0
CC(=O)N1N=C2C3CCN(CC3)C2C1c1ccccc1 (configuration not stated),1.0*[inhibitor],-2.0*[inhibitor],-21.0,-4.9,99.0,1.0,104.0
CC/C(=N\Nc1cccc2ccccc12)c1c(O)[nH]c(=O)[nH]c1=O,97.0,36.0*[inhibitor],3.0,-22.6,89.0,-14.0,95.0
CN(C)CCN=Cc1c(O)n(-c2cccc(C(F)(F)F)c2)c(=O)[nH]c1=O,2.0*[inhibitor],-2.0*[inhibitor],-20.0,3.4,98.0,4.0,101.0
SMILES,MEKK3 PB1 HTS,MEKK2wt PB1 HTS,MEKK2 mut-MEK5,UBC13 inh,MEKK2wt confirm,MEKK2mut-MEK5,MEKK3 confirm
COc1cccc(NP(=O)(Oc2ccccc2)Oc2ccccc2)c1,102.0,111.0,12.0,11.5,·,·,·
O=C1NC(=O)N(C2CCCCC2)C(=O)C1C1c2ccccc2C(=O)N1Cc1ccccc1 (configuration not stated),76.0*[inhibitor],87.0,-12.0,-6.9,108.0,4.0,106.0
Cc1ccc(CN2C3CCCC2CC(NC(=S)NCc2ccccc2)C3)cc1 (configuration not stated),110.0,195.0*,62.0*,16.9,140.0,17.0,103.0
O=c1[nH]c(=S)n(CCC2=CCCCC2)c(O)c1/C=N/N1CCOCC1,102.0,99.0,0.0,3.7,·,·,·
CN1CC[C@@H](c2ccc(F)cc2)[C@H](COc2ccc3c(c2)OCO3)C1,100.0,121.0,4.0,·,·,·,·
N#CC(C#N)=C(N)c1cccnc1,46.0*[inhibitor],57.0,-45.0,-7.1,98.0,-6.0,97.0
O=C(c1cc(S(=O)(=O)N2CCC3(CC2)OCCO3)ccc1F)N1CCC2(CC1)OCCO2,95.0,94.0,-5.0,2.9,·,·,·
COc1ccc(CNCCc2c(C)[nH]c3ccc(OC(F)(F)F)cc23)c(OC)c1,95.0,139.0*,19.0,8.5,144.0,18.0,104.0
Fc1ccc(C(OCCN2CCN(CCCc3ccccc3)CC2)c2ccc(F)cc2)cc1,112.0,235.0*,26.0*,49.4*,187.0,41.0,109.0
COc1cc2c3cc1Oc1c(OC)c(OC)cc4c1[C@H](Cc1ccc(cc1)Oc1cc(ccc1O)C[C@H]3N(C)CC2)N(C)CC4,·,·,·,24.0,·,·,·
Cc1ncc(CNC(=O)N(CCCl)N=O)c(N)n1,·,·,·,1.7,·,·,·
CC1CC(NC(=O)C2C3CCC(O3)C2C(=O)O)CC(C)(C)C1 (configuration not stated),89.0,98.0,-1.0,1.0,·,·,·
CC(C)(C)n1cc(C(=O)c2ccc3ccccc3c2O)cn1,129.0*,100.0,-2.0,5.6,103.0,-1.0,100.0
C=CCN1C(=O)/C(=C/c2cc(C)n(-c3ccccn3)c2C)C(=O)NC1=S,94.0,61.0*[inhibitor],-2.0,-5.1,96.0,-2.0,100.0
